Measured values reported in PubChem BioAssay (NCI).
About 83,000 compounds went through this panel and 20% of them were active in at least one assay; those are over-represented in the sample as a whole.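 Values shown are percent growth following 48 h exposure of cells in 96-well plates to a single concentration of compound; below 10 was considered active.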 Values without a mark were called inactive. Calls of active or inactive are those of the source.

Tests used:
Assay in all cases: NCI-60 one-dose screen, 48 h (100 = growth as untreated, 0 = no growth, -100 = all killed)
Settings in all cases: 10 µM unless noted
NCI-H23 lung = system: NCI-H23 lung
NCI-H226 lung = system: NCI-H226 lung
NCI-H322M lung = system: NCI-H322M lung
HOP-62 NSCLC = system: HOP-62 NSCLC
NCI-H460 lung = system: NCI-H460 lung
786-0 renal = system: 786-0 renal
SF-268 CNS = system: SF-268 CNS
SF-539 CNS = system: SF-539 CNS
M14 melanoma = system: M14 melanoma
PC-3 prostate = system: PC-3 prostate
UACC-62 melanoma = system: UACC-62 melanoma
SK-MEL-28 melanoma = system: SK-MEL-28 melanoma
UO-31 renal = system: UO-31 renal
OVCAR-5 ovarian = system: OVCAR-5 ovarian
OVCAR-3 ovarian = system: OVCAR-3 ovarian
NCI/ADR-RES ovarian = system: NCI/ADR-RES ovarian
SW-620 colon = system: SW-620 colon
MCF7 breast = system: MCF7 breast
KM12 colon = system: KM12 colon
MDA-MB-231 breast = system: MDA-MB-231 breast

With `CCCCCCCC(=O)OCC/C=C/C1OC1C1OC(=O)/C=C\C=C\c2nc(oc2C)/C=C(/C)CCC2OC2C1OC(=O)NC(C)=O` (configuration not stated) the growth (NCI-H23 lung) was -59.1% (active), the growth (NCI-H226 lung) was -37.5% (active) and the growth (NCI-H322M lung) was 15.6%. The growth (HOP-62 NSCLC) was -11.6% (active), the growth (NCI-H460 lung) was -51.5% (active) and the growth (786-0 renal) was -53.8% (active). The growth (SF-268 CNS) was 5.33% (active), the growth (SF-539 CNS) was -34.1% (active) and the growth (M14 melanoma) was -20.4% (active). For the same compound, the growth (PC-3 prostate) was -3.27% (active), the growth (UACC-62 melanoma) was -49.6% (active) and the growth (SK-MEL-28 melanoma) was -15.3% (active). For the same compound, the growth (UO-31 renal) was 2.49% (active), the growth (OVCAR-5 ovarian) was -22% (active) and the growth (OVCAR-3 ovarian) was 5.74% (active). For the same compound, the growth (NCI/ADR-RES ovarian) was -33.8% (active), the growth (SW-620 colon) was -65.4% (active) and the growth (MCF7 breast) was -39.3% (active). The growth (KM12 colon) was -74% (active).
`O=C(NCCNC(=O)c1ccc([As](O)O)cc1)c1ccc([As](O)O)cc1` was tested, and the growth (NCI-H23 lung) was 93%, the growth (NCI-H226 lung) was 109% and the growth (NCI-H322M lung) was 102%. The growth (HOP-62 NSCLC) was 105%, the growth (NCI-H460 lung) was 99.7% and the growth (786-0 renal) was 114%. The growth (MDA-MB-231 breast) was 106%, the growth (SF-268 CNS) was 103% and the growth (SF-539 CNS) was 102%. The growth (M14 melanoma) was 99.1%, the growth (PC-3 prostate) was 94.6% and the growth (UACC-62 melanoma) was 99.7%. The growth (SK-MEL-28 melanoma) was 111%, the growth (UO-31 renal) was 96.8% and the growth (OVCAR-5 ovarian) was 114%. For the same compound, the growth (OVCAR-3 ovarian) was 104%, the growth (NCI/ADR-RES ovarian) was 101% and the growth (SW-620 colon) was 94.7%. For the same compound, the growth (MCF7 breast) was 99.7% and the growth (KM12 colon) was 99.8%.
Work on `C[C@]12CCC(=O)CC1CC[C@@H]1C2CC[C@@]2(C)C1CC[C@@H]2OC(=O)CC[Se][Se]CCC(=O)O[C@H]1CCC2[C@@H]3CCC4CC(=O)CC[C@]4(C)C3CC[C@@]21C` (some centres not stated) yielded a growth (NCI-H23 lung) of 102%, a growth (NCI-H226 lung) of 93% and a growth (NCI-H322M lung) of 84.1%. The growth (HOP-62 NSCLC) was 82.4%, the growth (NCI-H460 lung) was 95.9% and the growth (786-0 renal) was 107%. The growth (MDA-MB-231 breast) was 94.3%, the growth (SF-268 CNS) was 94.1% and the growth (SF-539 CNS) was 103%. For the same compound, the growth (M14 melanoma) was 78.7%, the growth (PC-3 prostate) was 89.4% and the growth (UACC-62 melanoma) was 88.5%. It also gave a growth (SK-MEL-28 melanoma) of 98.9%, a growth (UO-31 renal) of 90.5% and a growth (OVCAR-5 ovarian) of 102%. For the same compound, the growth (OVCAR-3 ovarian) was 109%, the growth (NCI/ADR-RES ovarian) was 92.9% and the growth (SW-620 colon) was 122%. The growth (MCF7 breast) was 80.8% and the growth (KM12 colon) was 103%.
With `CO[C@@H]1[C@H](OC(=O)NC(=O)CCl)CC[C@]2(CO2)[C@H]1[C@@]1(C)O[C@@H]1CC=C(C)C` the growth (NCI-H23 lung) was 64.1%, the growth (NCI-H226 lung) was 72.7% and the growth (NCI-H322M lung) was 59.8%. The growth (HOP-62 NSCLC) was 64.4%, the growth (NCI-H460 lung) was 23.5% and the growth (786-0 renal) was 70.4%. It also gave a growth (MDA-MB-231 breast) of 79.9%, a growth (SF-268 CNS) of 71.5% and a growth (SF-539 CNS) of 87.6%. It also gave a growth (M14 melanoma) of 62%, a growth (PC-3 prostate) of 20.2% and a growth (UACC-62 melanoma) of 63.5%. For the same compound, the growth (UO-31 renal) was 52.6%, the growth (OVCAR-5 ovarian) was 72.3% and the growth (OVCAR-3 ovarian) was 71.8%. For the same compound, the growth (NCI/ADR-RES ovarian) was 75.9%, the growth (SW-620 colon) was 49.4% and the growth (MCF7 breast) was 26.9%. The growth (KM12 colon) was 36.3%.
Work on `CC(=O)O[C@H]1CC[C@H]2[C@@H]3CC[C@H]4CC=C(C)C[C@]4(C)[C@H]3CC[C@]12C` yielded a growth (NCI-H23 lung) of 104%, a growth (NCI-H226 lung) of 103% and a growth (NCI-H322M lung) of 104%. It also gave a growth (HOP-62 NSCLC) of 98.9%, a growth (NCI-H460 lung) of 113% and a growth (786-0 renal) of 100%. It also gave a growth (MDA-MB-231 breast) of 109%, a growth (SF-268 CNS) of 100% and a growth (SF-539 CNS) of 96.2%. It also gave a growth (M14 melanoma) of 101%, a growth (PC-3 prostate) of 99.3% and a growth (UACC-62 melanoma) of 98.5%. It also gave a growth (SK-MEL-28 melanoma) of 112%, a growth (UO-31 renal) of 92.3% and a growth (OVCAR-5 ovarian) of 92.1%. It also gave a growth (OVCAR-3 ovarian) of 102%, a growth (NCI/ADR-RES ovarian) of 109% and a growth (SW-620 colon) of 109%. For the same compound, the growth (MCF7 breast) was 100% and the growth (KM12 colon) was 103%.
`O=C1NC(=O)C(Cc2ccccc2)(Cc2ccccc2)C(=O)N1` gave a growth (NCI-H23 lung) of 111%, a growth (NCI-H226 lung) of 105% and a growth (NCI-H322M lung) of 111%. It also gave a growth (HOP-62 NSCLC) of 95.8%, a growth (NCI-H460 lung) of 110% and a growth (786-0 renal) of 98.6%. For the same compound, the growth (MDA-MB-231 breast) was 98.9%, the growth (SF-268 CNS) was 109% and the growth (SF-539 CNS) was 110%. The growth (M14 melanoma) was 103%, the growth (PC-3 prostate) was 105% and the growth (UACC-62 melanoma) was 95.1%. The growth (SK-MEL-28 melanoma) was 97.9%, the growth (UO-31 renal) was 78.7% and the growth (OVCAR-5 ovarian) was 110%. The growth (OVCAR-3 ovarian) was 119%, the growth (NCI/ADR-RES ovarian) was 113% and the growth (SW-620 colon) was 107%. The growth (MCF7 breast) was 94.8% and the growth (KM12 colon) was 105%.
`N#CC1=C(N)Oc2cc3c(cc2C1c1cccs1)OCO3` (configuration not stated) showed a growth (NCI-H23 lung) of 15.2%, a growth (NCI-H226 lung) of 47.6% and a growth (NCI-H322M lung) of 40.5%. It also gave a growth (HOP-62 NSCLC) of 26.3%, a growth (NCI-H460 lung) of 15.6% and a growth (786-0 renal) of 49.5%. For the same compound, the growth (MDA-MB-231 breast) was 41.8%, the growth (SF-268 CNS) was 47.3% and the growth (SF-539 CNS) was 0.18% (active). For the same compound, the growth (M14 melanoma) was 15.1%, the growth (PC-3 prostate) was 24% and the growth (UACC-62 melanoma) was 31.1%. It also gave a growth (SK-MEL-28 melanoma) of 37.9%, a growth (UO-31 renal) of 49.2% and a growth (OVCAR-5 ovarian) of 52.2%. The growth (OVCAR-3 ovarian) was -15% (active), the growth (NCI/ADR-RES ovarian) was 3.49% (active) and the growth (SW-620 colon) was 26.3%. It also gave a growth (MCF7 breast) of 15.7% and a growth (KM12 colon) of 34.2%.
In the case of `c1cnc2c(c1)ccc1ncccc12`, the growth (NCI-H23 lung) is reported as 121%, the growth (NCI-H226 lung) is reported as 100% and the growth (NCI-H322M lung) is reported as 123%. The growth (HOP-62 NSCLC) was 103%, the growth (NCI-H460 lung) was 108% and the growth (786-0 renal) was 105%. For the same compound, the growth (MDA-MB-231 breast) was 108%, the growth (SF-268 CNS) was 96.4% and the growth (SF-539 CNS) was 106%. For the same compound, the growth (M14 melanoma) was 91%, the growth (UACC-62 melanoma) was 94.6% and the growth (SK-MEL-28 melanoma) was 205%. It also gave a growth (UO-31 renal) of 93.2%, a growth (OVCAR-5 ovarian) of 148% and a growth (OVCAR-3 ovarian) of 90.6%. For the same compound, the growth (NCI/ADR-RES ovarian) was 78.4%, the growth (SW-620 colon) was 144% and the growth (MCF7 breast) was 107%. It also gave a growth (KM12 colon) of 107%.
`CCC1([N+](=O)[O-])COP(=O)(NCc2cccnc2)OC1` (configuration not stated) gave a growth (NCI-H23 lung) of 115%, a growth (NCI-H226 lung) of 99.9% and a growth (NCI-H322M lung) of 111%. For the same compound, the growth (HOP-62 NSCLC) was 103%, the growth (NCI-H460 lung) was 104% and the growth (786-0 renal) was 96.4%. It also gave a growth (MDA-MB-231 breast) of 111%, a growth (SF-268 CNS) of 106% and a growth (SF-539 CNS) of 106%. The growth (M14 melanoma) was 109%, the growth (PC-3 prostate) was 106% and the growth (UACC-62 melanoma) was 105%. For the same compound, the growth (SK-MEL-28 melanoma) was 113%, the growth (UO-31 renal) was 91.1% and the growth (OVCAR-5 ovarian) was 99.7%. The growth (OVCAR-3 ovarian) was 113%, the growth (NCI/ADR-RES ovarian) was 112% and the growth (SW-620 colon) was 105%. The growth (MCF7 breast) was 115% and the growth (KM12 colon) was 103%.
In the case of `O=S(=O)(Cl)c1ccccc1` (tested in a mixture with another compound), the growth (NCI-H23 lung) is reported as 106%, the growth (NCI-H226 lung) is reported as 97.3% and the growth (NCI-H322M lung) is reported as 102%. The growth (HOP-62 NSCLC) was 92.9%, the growth (NCI-H460 lung) was 103% and the growth (786-0 renal) was 102%. For the same compound, the growth (MDA-MB-231 breast) was 117%, the growth (SF-268 CNS) was 104% and the growth (SF-539 CNS) was 102%. The growth (M14 melanoma) was 102%, the growth (PC-3 prostate) was 103% and the growth (UACC-62 melanoma) was 106%. It also gave a growth (SK-MEL-28 melanoma) of 103%, a growth (UO-31 renal) of 85% and a growth (OVCAR-5 ovarian) of 93.7%. For the same compound, the growth (OVCAR-3 ovarian) was 106%, the growth (NCI/ADR-RES ovarian) was 110% and the growth (SW-620 colon) was 96.9%. It also gave a growth (MCF7 breast) of 93.1% and a growth (KM12 colon) of 108%.
`C[C@]12CC[C@@H]3c4ccc(OC(=O)Cc5ccc(N(CCCl)CCCl)cc5)cc4CC[C@H]3[C@@H]1CC[C@@H]2OC(=O)Cc1ccc(N(CCCl)CCCl)cc1` showed a growth (NCI-H23 lung) of 119%, a growth (NCI-H226 lung) of 92.6% and a growth (NCI-H322M lung) of 100%. For the same compound, the growth (HOP-62 NSCLC) was 110%, the growth (NCI-H460 lung) was 125% and the growth (786-0 renal) was 110%. It also gave a growth (MDA-MB-231 breast) of 102%, a growth (SF-268 CNS) of 108% and a growth (SF-539 CNS) of 103%. For the same compound, the growth (M14 melanoma) was 107%, the growth (PC-3 prostate) was 84.8% and the growth (UACC-62 melanoma) was 88%. The growth (SK-MEL-28 melanoma) was 117%, the growth (UO-31 renal) was 82.7% and the growth (OVCAR-5 ovarian) was 105%. For the same compound, the growth (OVCAR-3 ovarian) was 109%, the growth (NCI/ADR-RES ovarian) was 55.9% and the growth (SW-620 colon) was 103%. It also gave a growth (MCF7 breast) of 120% and a growth (KM12 colon) of 111%.
